# Assay outcomes (PubChem)
# This is a sample that favours compounds with a hit; in the whole collection about 2.8% have one here.
# Pol eta inh-1 – DNA polymerase eta (human) inhibition; Q9Y253; recombinant Pol eta, fluorescent DNA replication assay; Potency, µM (series often up to 114 µM), actives largely listed as inhibitors; hit rate 1.2% among 390,000; AID 588591
#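 Pol eta at 10 nM preincubated with compounds 15 min at room temperature; reaction started with fluorescent substrate (50 nM final) and read kinetically at 0 and 10 min.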
# Pol kappa inh-1 – inhibitors of human DNA polymerase kappa | AID 588579 | purified Pol kappa, fluorescent DNA synthesis assay, 10 min | hit rate 0.53% among 400,000 | Potency, µM (titrated, usually from 107 µM), usual class: inhibitors
#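 10 nM Pol kappa was preincubated with compounds for 15 min at room temperature. Reaction started with 50 nM (final) substrate. Fluorescence read kinetically at 0 and 10 min.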
# WRN helicase inh – blocks human WRN helicase; hit rate 0.46% among 360,000; WRN helicase unwinding, fluorescent forked duplex, kinetic; Potency, µM (titrated, usually from 114 µM), actives largely listed as inhibitors; AID 651768; Q14191; note: nearly all actives have a fitted effect of over 55% in size
#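 Primary qHTS, 1536-well format. 20 nM WRN + compound, 15 min RT; start with 100 nM forked fluorophore/quencher duplex, 2 mM ATP (final); kinetic read ex 525/em 598 nm.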
# Pol iota inh – DNA polymerase iota (human) inhibition | Q9UNA4 | Pol iota fluorescent replication assay, 10 min | Potency, µM (titrated, usually from 115 µM), actives largely listed as inhibitors | hit rate 1% among 390,000 | AID 588590
#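 Fluorescent replication assay read twice, at 0 min and 10 min after adding 50 nM (final) substrate. Enzyme (10 nM) and compounds were first incubated 15 min at room temperature; enzyme-free buffer wells were negative controls.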
# Pol beta inh – inhibitors of human DNA polymerase beta. Pol beta primer extension/strand displacement, fluorescence kinetic. P06746. Potency, µM (titrated, usually from 114 µM), actives largely listed as inhibitors. hit rate 1.3% among 340,000
#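 Kinetic readout of DNA synthesis with strand displacement by Pol beta. Compound and 10 nM enzyme sit 15 min at room temperature; 50 nM substrate starts the reaction, read immediately and at 10 min.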
# PI5P4K alpha inh – inhibitors of human PI5P4K alpha; hit rate 1.2% among 330,000; max response, %; P48426; AID 652105; PI5P4Kalpha enzyme, ADP-Glo luminescence, 60 min; active compounds read low; active = max response of -50% or lower; inconclusive = between -30% and -50%; inactive = -30% or higher; note: value at the top dose of about 77 µM
#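 Single end-point luminescence (ADP-Glo) quantified ADP from PI5P4Kalpha turnover; ATP 5 microM final, 1 h at RT, 0.1% CHAPS and 0.28 mM EGTA in HEPES pH 7.4.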
# GALK confirm – confirmation of human galactokinase (GALK) inhibitors | purified GALK, Kinase-Glo ATP depletion luminescence | hit rate 70% among 150 | AID 2015 | Potency, µM (titrated, usually from 115 µM), hits mostly inhibitors | shares compounds with Pol eta inh-1
# Redox cycling – redox cycling activity in phenol red-HRP assay | shares compounds with Pol eta inh-1 | Phenol red-HRP H2O2 redox cycling, absorbance 600 nm | Potency, µM (series often up to 115 µM), hits mostly inhibitors | hit rate 40% among 150 | AID 2035
# HEK293 viability – reduces HEK-293 cell viability in GALK counter-screen. shares compounds with Pol eta inh-1. HEK-293 viability, ATP luminescence (CellTiter-Glo), 24/48 h. Potency, µM (titrated, usually from 46.1 µM), usual class: inhibitors. hit rate 10% among 170. AID 2547
# Pol kappa inh-2 – confirmation of human DNA polymerase kappa inhibitors | hit rate 76% among 920 | purified Pol-kappa, fluorescent strand-displacement substrate | AID 720501 | Potency, µM, usual class: inhibitors | shares compounds with Pol eta inh-1
# Pol eta inh-2 – confirmation of human DNA polymerase eta inhibitors; shares compounds with Pol eta inh-1; Pol eta primer extension, TAMRA/BHQ fluorescence, 10 min; Potency, µM, most hits filed as inhibitors; hit rate 64% among 2,600; AID 720502
# Numbers stand for hits; - = inactive; ? = inconclusive; . = not tested or not shown; [ ] = remark or other dose. Unless noted, calls come from the whole dose curve; as a rule, active = well fitted curve in the direction sought with a large enough effect; inconclusive = small, poorly fitted or top-dose-only effect, or another doubt; inactive = no such curve, though single readings can be large; an effect the other way counts as inactive or inconclusive.
SMILES,Pol eta inh-1,Pol kappa inh-1,WRN helicase inh,Pol iota inh,Pol beta inh,PI5P4K alpha inh,Pol eta inh-2,others
CN(C)CCCNc1nc(-c2ccccc2)nc2ccccc12,-,-,-,-,-,-,.,
CC(C)(C)S(=O)(=O)N1C[C@H]2C(=CC[C@@H]3C(=O)N(c4ccccc4)C(=O)[C@@H]32)[C@H]1CCO,-,-,-,-,.,-,.,
Cc1cc(N)c2cc(NC(=O)/C=C/c3ccccc3Cl)ccc2n1,?,-,-[11.6 µM],-,50µM,?,67,
COc1ccc(C)cc1NC(=O)CSc1nc2scc(C)c2c(=O)[nH]1,-,-,-,?,-,-,.,
CCOc1cc(CNc2ccc3c(c2)CCC3)ccc1O,-,-,-,?,-,-,.,
O=C(O)c1ccc(C(=O)c2ccc3c(c2)C(=O)N(Cc2ccco2)C3=O)cc1,20µM,-,-,-,-,-71,?,
O=C(O)CN1C(=O)/C(=C/c2ccc(SCc3ccccc3)o2)SC1=S,18µM,79µM,?,?,3.5µM,?,76,
COc1ccc(S(=O)(=O)Nc2cc3c4c(c2)CC(=O)N4CCC3)cc1OC,-,.,-,.,.,-,.,
COc1cc(/C=C2\C(=O)ON=C2c2ccccc2)cc(Br)c1O,45µM,-,?,?,-,-85,.,GALK confirm=38µM;Redox cycling=-;HEK293 viability=-
Cc1ccc(OCC(=O)N/N=C\c2ccc(-c3cccc(C(=O)O)c3)o2)c(C)c1,3.5µM,50µM,?,?,20µM,-,30,
CCn1cc(C(=O)N2CCN(c3ccc([N+](=O)[O-])cc3)CC2)c(=O)c2ccc(C)nc21,-,-,-,-,-,-,.,
COc1ccccc1-n1c(C)cc(/C=C2\C(=N)N3N=C(CC(=O)N4CCOCC4)SC3=NC2=O)c1C,-,-,-,-,-,-,.,
COc1ccc(Cn2c(C(=O)O)c(CNC3CCCCCC3)c3ccc(OC)cc32)cc1,-,-,.,-,-,.,.,
COC1=C(N)C(=O)c2nc(-c3nc(C(=O)O)c(C)c(-c4ccc(OC)c(OC)c4O)c3N)ccc2C1=O,3.5µM,50µM,?,0.89µM,10µM,-,.,GALK confirm=?;Redox cycling=0.94µM;HEK293 viability=0.013µM
CC1=C(c2ccc(C)c(C)c2)S(=O)(=O)N=C1N1CCC(C(=O)Nc2ccc(Cl)cc2)CC1,-,-,.,?,-,.,.,
O=C(OC[C@H]1O[C@@H](OC(=O)c2cc(O)c(O)c(OC(=O)c3cc(O)c(O)c(O)c3)c2)[C@H](OC(=O)c2cc(O)c(O)c(OC(=O)c3cc(O)c(O)c(O)c3)c2)[C@@H](OC(=O)c2cc(O)c(O)c(OC(=O)c3cc(O)c(O)c(O)c3)c2)[C@@H]1OC(=O)c1cc(O)c(O)c(OC(=O)c2cc(O)c(O)c(O)c2)c1)c1cc(O)c(O)c(OC(=O)c2cc(O)c(O)c(O)c2)c1,.,-,.,-,.,.,.,
O=C(c1ccco1)N1C2C=CC(C2)C1(C(F)(F)F)C(F)(F)F (stereo not drawn),35µM,-,-,?,-,-,?,
NCCCC[C@@H]1NC(=O)[C@H](CCC(=O)O)NC(=O)c2cc([N+](=O)[O-])cc(I)c2OCC[C@@H](C(N)=O)NC1=O,14µM,25µM,-,?,-,-,30,
COc1cc(/C=C2\SC(=S)N(NC(=O)c3ccccc3O)C2=O)ccc1O,?,?,56.2µM,14.1µM,?,-61.9,.,Pol kappa inh-2=42.3
N=C1/C(=C/c2ccc(Br)o2)C(=O)N=C2SC(CC(=O)N3CCCC3)=NN12,8.9µM,35µM,50µM,18µM,8.9µM,?,38,
Cn1c2ccccc2c(=O)n2c(=O)c3ccccc3cc12,.,.,.,.,-,.,.,GALK confirm=10.6µM;Redox cycling=9.43µM;HEK293 viability=-
CS(=O)(=O)N1Cc2ccccc2CC1C(=O)OCC(=O)NCc1ccccc1 (stereo not drawn),16µM,?,?,79µM,.,?,?,
COc1ccc(-c2cn(CCN)c(-c3ccncc3)n2)cc1,-,-,-,-,.,-,.,
Cc1snc(S(=O)(=O)/C(C#N)=N/Nc2ccc(C(F)(F)F)cc2)c1C#N,-,-,-,-,-,-,.,GALK confirm=38µM;Redox cycling=-;HEK293 viability=-
N#Cc1nc(N(c2ccccc2)c2ccccc2)nc(-n2cccc2)n1,.,-,.,-,.,.,.,
SMILES,Pol eta inh-1,Pol kappa inh-1,WRN helicase inh,Pol iota inh,Pol beta inh,PI5P4K alpha inh,Pol eta inh-2,others
O=C(O)c1cccc(NC(=O)c2cccc(S(=O)(=O)Nc3cccc(C(=O)O)c3)c2)c1,-,-,.,-,-,.,.,
CCc1ccc(NC(=O)C2CC=CCC2C(=O)O)cc1 (stereo not drawn),-,-,-,-,-,-,.,
CC(C)N1C(=O)S/C(=C\c2ccc(-c3ccc(Cl)c(C(=O)O)c3)o2)C1=O,8.9µM,50µM,?,?,-,-,27,
Cc1c(Cl)cccc1NS(=O)(=O)c1ccc2[nH]cc(C(=O)NC3CCCC3)c(=O)c2c1,25µM,?,.,79µM,?,.,95,Pol kappa inh-2=24
COc1ccccc1-c1nn2c(-c3ccccc3Cl)nnc2s1,.,.,.,.,-,.,.,
CCOc1cc(-c2ccccc2)nc2c1CN(S(=O)(=O)c1ccc(C)cc1)C(c1cccc(Cl)c1)C2 (stereo not drawn),.,.,-,.,.,-,.,
COc1ccc(OC)c(-c2nnc3n2N=C(c2ccc(OC)c(OC4CCOC4)c2)CS3)c1 (stereo not drawn),-,-,.,-,.,.,.,
CN(CC(=O)NCc1ccccc1)CC(=O)Nc1ccc(Cl)c(C(F)(F)F)c1,?,-,-,-,.,-,.,
Cc1cccc(C)c1OCc1cc(=O)n2c(-c3ccccc3)csc2n1,-,-,.,-,-,.,.,
COc1ccccc1NC(=S)NC(=O)/C=C/c1ccco1,20µM,?,?,?,45µM,?,?,
Nc1ccc(NC(=O)c2ccc(C(=O)Nc3ccc(N)cc3)cc2)cc1,-,-,-,-,?,-,.,
O=C(Nc1ccc(F)c(Cl)c1)NC1CC1,?,-,-,-,-,-,.,
COc1cc(/C=C/C(=O)c2ccc(NS(=O)(=O)c3ccc(C)cc3)cc2)ccc1OC(F)F,?,-,-,-,-,-,.,
Cc1cc(C)c2oc(C(=O)Nc3ccc(S(=O)(=O)Nc4ncccn4)cc3)cc(=O)c2c1,-,-,.,-,-,.,.,
C/C=C/c1ccc(OCC(=O)Nc2cc(OC)c(OC)c(OC)c2)c(OC)c1,-,-,-,-,-,-,.,
CNC(=O)CN(CCc1ccccc1)S(=O)(=O)c1ccc(OC)cc1,-,-,-,-,-,-,.,
